# Pf apPOL inh – Pf-apPOL DNA polymerase inhibition. AID 1794808. inhibition, % at 10 µM. hit rate 0.25% among 210,000. Recombinant Pf-apPOL, molecular beacon fluorescence, 1.5 h
# mHTT CaM bind – disrupts binding of mutant huntingtin to calmodulin. P42858. AlphaScreen His-mHTT/GST-CaM binding, luminescence. inhibition, % at 15 µM. hit rate 3.6% among 190,000;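 also: 0% = both proteins with DMSO and 100% = one protein alone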
# An asterisk follows results filed as active; i = inactive; . = no result shown; + = active, no number; ! = a repeat was not active. Rows were chosen to be rich in hits. Some 3.6% of all compounds tested hit in one or more screens of this group. Rule as the data show it: active = inhibition above about 50%; inactive = the rest.
SMILES,Pf apPOL inh,mHTT CaM bind
CCSc1nnc(NC(=O)Cc2csc(Nc3cccc(C(F)(F)F)c3)n2)s1,-8.7,11.4
CCC(=O)NC(c1ccc(N(C)C)cc1)c1ccc2cccnc2c1O (stereo not drawn),2.7,99.5*
COCc1cc(CN2CCCC2)c(O)c2ncccc12,3.0,100.3*
N#Cc1cccc(C(=O)N2CCCn3nc(-c4ccc(Cl)cc4)cc3C2)c1,0.1,55.0*
CC/C(C)=C1\C(=O)NN(c2ccc(Br)cc2)C1=O,-1.2,74.0*
CCn1ccc2sc(C)c(C(=O)N3CCN(c4ccccc4F)CC3)c2c1=O,-3.7,40.9
COc1cccc(NC2=C(NCCO)C(=O)c3ccccc3C2=O)c1,-5.0,49.0
O=C(c1ccccn1)N1CCc2[nH]nc(-c3ccccc3)c2C1,-10.4,-3.7
O=C1N(CC[C@@H](O)c2ccccc2)CCC12CCC(c1ccccc1)CC2 (stereo partly drawn),-9.9,-2.6
Nc1nc(-c2ccc(-c3ccccc3)cc2)cs1,-0.3,44.9
CC1(C)Cc2[nH]c(=O)c(C(=O)O)cc2CO1,-5.7,3.4
COc1cc(OC)cc(C2=Cc3ccccc3C(CC(C)=O)N2c2ccc(-c3cccs3)cc2)c1 (stereo not drawn),-3.3,40.3
C=CCn1c(SCC(=O)Nc2ccc(OC)cc2)nnc1C(c1ccccc1)c1ccccc1,97.4*,17.2
CC(=O)Nc1ccc(C(=O)NCc2ccc(F)cc2F)c(N2CCOCC2)c1,-3.0,-7.4
Cc1ccc(-c2csc(Nc3ccc(Oc4ccccc4)cc3)n2)cc1,-3.2,68.1*
COc1ccc(C2C(C(=O)Nc3ccc(Cl)cc3)=C(C)Nc3ncnn32)cc1Br (stereo not drawn),1.7,40.0
Cc1nc2ccc(Cl)cc2c2c(N)c3ccccc3n12,-11.8,56.2*
Cc1ccc(C(=O)N2CCC(CCNC(=O)c3ccccc3C(F)(F)F)CC2)cc1,0.4,34.1
COc1ccc(-c2nc3cccnc3n2C2CCN(C(=O)NCc3ccco3)C2)cc1 (stereo not drawn),-6.7,45.4
Cc1[nH]nc2c1C(c1ccco1)CC(c1ccco1)=C2 (stereo not drawn),.,64.5*
Cc1cccc(C)c1Nc1c(-c2ccccn2)nc2ncccn12,0.9,100.0*
Cc1ccc(N2CC(C(=O)NCC(C)C)CC2=O)cc1Cl (stereo not drawn),-0.8,1.0
CCOc1cc2c(c([N+](=O)[O-])c1)NC(C1CC=CCC1)C1CC=CC21 (stereo not drawn),3.4,71.0*
COc1ccc(NC(=O)C2CC(=O)NC(=Nc3ccc(C)c(C)c3)S2)cc1 (stereo not drawn),-6.1,2.3
Cc1ccc(-n2c(N3CCCC(C(=O)NCC(C)C)C3)nc3ccsc3c2=O)cc1 (stereo not drawn),-5.4,9.6
SMILES,Pf apPOL inh,mHTT CaM bind
N[C@@H](Cc1ccc(O)c(O)c1)C(=O)O,8.5,.
COc1ccc(CN2CCN(c3ccccn3)CC2)c(C)c1C,-6.0,-2.3
CCC(=O)N1CCc2cc(S(=O)(=O)N3c4ccccc4CC3C)ccc21 (stereo not drawn),-3.1,-6.0
N#C/C(=C\c1cccc(F)c1)c1nc2ccccc2[nH]1,-4.0,100.0*
CC(C)C(=O)NC1CCc2[nH]c3cc(Cl)cc(Cl)c3c2C1 (stereo not drawn),-2.5,68.2*
CC1(C(=O)NCc2ccc(F)cc2)CCCN(S(=O)(=O)c2ccccc2Cl)C1 (stereo not drawn),1.5,1.0
Cc1cccc(-c2cnc(N3CCC(C(=O)Nc4ccc(F)cc4)CC3)nc2)c1,0.9,100.1*
Cc1cc(C2CCCN2C(=O)Cc2ccccc2Cl)on1 (stereo not drawn),6.0,-0.9
COc1ccc(N=C2NC(=O)CC(C(=O)Nc3cc(C(F)(F)F)ccc3Cl)S2)cc1 (stereo not drawn),-10.9,78.0*
CC(=O)N1c2c(cc(Br)cc2S(=O)(=O)N2c3ccccc3CC2C)CC1C (stereo not drawn),0.8,14.0
COc1ccc(NC(=O)CC2=NS(=O)(=O)c3ccccc3N2)cc1Cl,-4.0,7.5
COc1ccc(Br)cc1CN1CCC(N2CCCC(C)C2)CC1 (stereo not drawn),3.0,-3.4
O=C1OC(c2cccc([N+](=O)[O-])c2)=N/C1=C\c1cccs1,-1.9,13.0
CCOc1ccc(-c2[nH]nc3c2C(c2cn[nH]c2-c2ccc(F)cc2)C(C#N)=C(N)O3)cc1 (stereo not drawn),-6.2,41.0
COc1ccccc1C1(CNC(=O)C2CCCCC2)CCOCC1,0.3,-7.3
CC(C)(C)N=C1Nc2ccccc2CNC12CCN(C(=O)Cc1ccccc1)C2 (stereo not drawn),-3.5,24.7
CCOc1ccc(C2=C(CN3CCOCC3)C(c3ccccc3)c3ccccc3O2)cc1 (stereo not drawn),-0.8,15.0
Cc1cccc(N(C)C(=O)CN2C(=O)NC3(CCC(C(C)(C)C)CC3)C2=O)c1 (stereo not drawn),-4.9,0.7
Cc1ccc2c(Nc3ccc(F)cc3C)c(-c3nc(C)no3)cnc2n1,-4.1,57.6*
CCOC(=O)c1c(-c2ccc(OC)cc2)oc2cc(Br)c(OCC#N)cc12,-9.4,-4.1
COc1ccc(NCc2ccc([N+](=O)[O-])s2)cc1OC,4.3,65.1*
CC(=O)N(C)c1ccc(NC(=O)c2ccc(Cn3cc(Br)cn3)cc2)cc1,-0.9,8.0
Cn1c(=O)[nH]cc(C(=O)Nc2ccncc2)c1=O,-1.8,4.7
N#C/C(=C\c1cc(CSc2nnc(N)s2)cs1)C(N)=S,.,-0.3
COc1cc(C=C2Oc3cc(OC(=O)c4ccc5c(c4)OCO5)ccc3C2=O)cc(OC)c1OC,-3.4,1.2
SMILES,Pf apPOL inh,mHTT CaM bind
Cc1cc(C)c(C2=NC(c3ccccc3)(c3ccccc3)c3ccccc3N2)c(=O)[nH]1,-7.6,32.0
COc1cc(OC)c(C2N(c3ccc(Cl)c(Cl)c3)C(=O)C3CCCN32)cc1OC (stereo not drawn),-1.4,97.8*
O=C(CSc1nccn1-c1ccc([N+](=O)[O-])cc1)Nc1ccccc1F,8.7,25.0
CCN(CC)c1ccc(CN2CCC(c3nc4cccnc4n3C)C2)cc1 (stereo not drawn),-5.0,43.1
COc1ccc(Cn2c(Oc3ccccc3)nc3c2c(=O)n(C)c(=O)n3C)cc1,0.6,-6.0
Cc1ccc(N=Cc2cc([N+](=O)[O-])ccc2O)c(Br)c1,-2.9,4.0
CCCC(=O)NC(C)c1nc2ccccc2n1Cc1ccccc1F (stereo not drawn),-1.1,4.0
Cc1cc(C(=O)N2CC(C)C(c3nc(-c4ccccc4)no3)C2)n[nH]1 (stereo not drawn),0.1,4.5
CC(C)=C1SC(=O)N(CC(=O)Nc2ccc(S(N)(=O)=O)cc2)C1=O,-2.0,-7.9
Cc1ccc(SC(=C(Cl)Cl)/C(=C2/NCCS2)[N+](=O)[O-])cc1,-3.8,3.0
O=C(NCCn1ncc2c(N3CCCCCC3)ncnc21)c1cccc(C(F)(F)F)c1,-4.5,-7.2
CCOc1ccc(S(=O)(=O)NCCC2CCN(C(=O)c3ccc(C)cc3)CC2)cc1,-3.3,61.6*
O=C1OC(c2ccc(Cl)cc2)=N/C1=C\c1ccco1,-4.7,-4.0
O=c1c2cccc3c2c(nn1Cc1ccccc1Cl)-c1ccccc1-3,-2.7,-14.0
